HCMV inh = human cytomegalovirus inhibition. activity change, negative = inhibition, % at 57.5 µM. HFF cells, HCMV-luciferase reporter, 72 h; active compounds read low. hit rate 4.5% among 410,000; in the data active means activity change below about -60%; inconclusive means no clear call, values can overlap the other calls; inactive means above about -39%
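Inhibition of viral replication was scored as loss of reporter luminescence in HFFs infected with HCMV-luciferase (MOI 1 PFU/cell) for 72 h; compounds tested at 2 doses, normalized to buffer and Salinomycin controls.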
VACV Venus inh = inhibitors of vaccinia virus (Venus reporter); Vaccinia virus Venus reporter expression, fluorescence; Potency, µM (doses to about 36.5 µM), for inactives: at the highest dose activity change, negative = inhibition, hits mostly inhibitors; hit rate 0.46% among 330,000; calls by dose curve; tested in A549 cells; further: potency means the concentration at half of the fitted maximal effect; nearly all actives have a fitted effect of over 30% in size
Tb PYK inh = T. brucei pyruvate kinase inhibition; Potency, µM (titrated, usually from 76.8 µM), inactives show at the top dose activity, negative = inhibition, usual class: inhibitors; Q57TT1; hit rate 0.12% among 410,000; AID 624173; TbPYK enzyme, Kinase-Glo Plus ATP luminescence, 45 min; further: potency means the concentration at half of the fitted maximal effect; nearly all actives have a fitted effect of over 50% in size
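ADP (130 uM final) triggers the TbPYK reaction after compound addition; incubation is 45 min at room temperature. Kinase-Glo Plus is then added and luminescence imaged. Normalized data are fitted to concentration-effect curves.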
VACV mCherry inh = inhibitors of vaccinia virus infection (mCherry reporter signal) | hit rate 0.63% among 310,000 | AID 720579 | Potency, µM (doses to about 36.5 µM), without a hit: at the highest dose activity change, negative = inhibition, usual class: inhibitors | Vaccinia virus mCherry reporter infection, fluorescence; calls by dose curve; tested in A549 cells; further: potency means the concentration at half of the fitted maximal effect; nearly all actives have a fitted effect of over 35% in size
LmPK inhibitor = inhibitors of Leishmania mexicana pyruvate kinase; Potency, µM (series often up to 57.5 µM), for inactives: at the highest dose activity change, negative = inhibition, actives largely listed as inhibitors; hit rate 0.37% among 290,000; AID 1721; purified LmPK, Kinase-Glo ATP luminescence, 1 h; further: potency means the concentration at half of the fitted maximal effect
Target sequence (Q27686 whole entry, looked up): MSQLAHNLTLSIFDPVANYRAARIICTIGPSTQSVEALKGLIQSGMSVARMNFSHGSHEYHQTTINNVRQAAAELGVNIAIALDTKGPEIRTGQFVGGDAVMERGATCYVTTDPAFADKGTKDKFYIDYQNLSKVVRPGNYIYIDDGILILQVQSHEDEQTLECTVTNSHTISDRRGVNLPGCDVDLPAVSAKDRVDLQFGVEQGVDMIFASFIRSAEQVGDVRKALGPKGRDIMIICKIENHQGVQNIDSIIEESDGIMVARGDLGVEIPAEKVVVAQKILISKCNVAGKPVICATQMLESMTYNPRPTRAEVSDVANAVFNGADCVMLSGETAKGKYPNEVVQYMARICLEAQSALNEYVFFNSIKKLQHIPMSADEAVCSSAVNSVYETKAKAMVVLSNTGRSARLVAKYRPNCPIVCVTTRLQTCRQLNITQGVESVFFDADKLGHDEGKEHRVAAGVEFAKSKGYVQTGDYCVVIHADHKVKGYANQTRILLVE
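ATP generated from ADP (0.1 mM) and PEP (0.5 mM) by 0.1 nM LmPK over 1 h at room temperature (pH 7.2 imidazole buffer) was detected by coupled luciferase luminescence. Values were normalized to uninhibited and no-enzyme wells.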
* hit, by the source's call; i = inactive; ? = inconclusive; . = no result shown; + = active, no number; ! = a repeat was not active; [ ] = dose if it differs, or a comment. This is a sample that favours compounds with a hit; in the whole collection about 5% have one here. Unless noted, the call rests on the fitted dose curve; in most records, active means well fitted curve in the direction sought with a large enough effect; inconclusive means small, poorly fitted or top-dose-only effect, or another doubt; inactive means no such curve, though single readings can be large; an effect the other way counts as inactive or inconclusive. On the % scale 0 is the no-effect control and ±100 the full control effect.

SMILES	HCMV inh	VACV Venus inh	Tb PYK inh	VACV mCherry inh	LmPK inhibitor
Oc1ccc(N=Nc2ccc3c(c2)OCCO3)c2cccnc12	-98*	?	4%	?	-3%
CC(NC(=O)C1CCN(S(=O)(=O)Cc2ccccc2)CC1)c1ccccc1 (stereo unspecified)	26	-8%	-10%	-5%	.
COc1ccc(CNC(=S)N/N=C(\C)c2ccc(OC)cc2)cc1	0	-18%	0%	-21%	0%
CC(=O)c1cn(CC(=O)Nc2c(C)cccc2C)c2ccccc12	-75*	?	0%	?	-1%
Nc1cc2c(cc1[N+](=O)[O-])-c1ccccc1C2=NO	-68*	-22%	0%	?	.
CCN(CC)S(=O)(=O)c1ccc2c(c1)nc(SCC(=O)N1CCCCCC1)n2-c1ccc(OC)cc1	-33	.	-5%	.	7%
COc1ccccc1C(=O)N(CCC1CCCN1C)c1nc2ccccc2s1 (stereo unspecified)	-77*	-7%	-7%	3%	-10%
CC(C)c1ccc2c(c1)CCC1C(C)(CN)CCCC21C (stereo unspecified)	-27	?	-4%	?	-2%
CC(Oc1ccc(Cl)cc1)C(=O)NCCN1C(=O)S/C(=C\c2cccnc2)C1=O (stereo unspecified)	-71*	-10%	1%	-29%	2%
Cc1ccc(-c2nc3c(c(SCc4ccc(Br)cc4)n2)Cc2c(CO)cnc(C)c2O3)cc1	-22	-14%	-6%	-6%	.
CCOC(=O)c1c(NC(=O)C2C3CCC(O3)C2C(=O)O)sc(C)c1-c1ccc(C)cc1 (stereo unspecified)	35	11µM*	-13%	.	3%
CNS(=O)(=O)c1cn(CC(=O)NCc2ccccc2OC)cc1S(=O)(=O)NC	.	-3%	-4%	i	-3%
Cc1ccc(C(=O)N2N=C(c3cccc(NS(C)(=O)=O)c3)CC2c2cccs2)cc1 (stereo unspecified)	-60*	.	0%	.	2%
Cc1cccc(N2C(=O)C3C4CC(=O)C(c5ccccc54)C3C2=O)c1C (stereo unspecified)	47	.	0%	.	6%
COc1ccc(-c2onc(C)c2C)cc1S(=O)(=O)N1CCC(C)CC1	-79*	?	-6%	i	.
COc1ccc(S(=O)(=O)NCc2ccc(C(=O)NCc3cccnc3)cc2)cc1	40	.	.	.	3%
O=C(CSc1ncn[nH]1)N1N=C2/C(=C/c3ccccc3)CCCC2C1c1ccccc1 (stereo unspecified)	-90*	.	0%	.	0%
COC(=O)[C@]1(Cc2ccccc2)N[C@H](CN(C)C(=O)c2ccc(F)cc2)[C@@H]2C(=O)N(Cc3ccccc3)C(=O)[C@@H]21	40	-16%	1%	i	.
COc1ccc(NC(=O)Cn2c(=O)oc3cc(S(=O)(=O)NC4CCCC4)ccc32)cc1OC	+	0%	-4%[15.4 µM]	4%	.
Cc1cc(F)ccc1S(=O)(=O)N1CCCOC1CNC(=O)C(=O)NCCc1c[nH]c2ccccc12 (stereo unspecified)	-36	-19%	-20%	-15%	1%
Cc1ccc(-c2noc(C3CCCN(C(=O)c4ccc(C(C)(C)C)cc4)C3)n2)o1 (stereo unspecified)	-26	-10%	-3%	-17%	-4%
CC(C)c1ccc(N=Nc2c(O)[nH]c(=O)[nH]c2=O)cc1	-15	.	2%	.	1%
NC(=O)C1(N2CCCCC2)CCN(C(=S)Nc2cc(F)cc(F)c2)CC1	-64*	-9%	-3%	-3%	0%
Cn1c(NC(=O)c2cc(Br)ccc2Cl)cc(=O)n(C)c1=O	4	-1%	0%	-8%	5%
COC(=O)c1c(NC(=O)c2cccc(OC)c2)sc2c1CCC(C(C)(C)C)C2 (stereo unspecified)	?	2%	2%	7%	.
SMILES	HCMV inh	VACV Venus inh	Tb PYK inh	VACV mCherry inh	LmPK inhibitor
O=C(CNc1cccc([N+](=O)[O-])c1)N/N=C/c1ccc(F)cc1	-63*	-1%	-2%	-10%	-9%
CC1CCc2nc(NC(=O)CN3CCN(c4ccccc4)CC3)sc2C1 (stereo unspecified)	3	-10%	0%	.	5%
COc1ccccc1/C=N\NC(=O)c1c(C)nc2ccc(Cl)cn12	11	.	2%	.	-1%
Cc1ccc(NC(=S)NCc2ccccn2)cc1	-17	-3%	2%	.	1%
CCC(NC(=O)Nc1cc(OC)ccc1OC)c1c(-n2cccc2)sc2c1CCN(CC)C2 (stereo unspecified)	-73*	-16%	-3%	-16%	.
CCCCOCc1cc(CN2CCN(c3cccc(Cl)c3)CC2)c(O)c2ncccc12	-100*	-27%	-1%	?	.
COc1ccc(OC)c(-n2c(=S)[nH]c3cc(C(=O)N4CCN(c5ccccc5)CC4)ccc3c2=O)c1	-27	-15%	-6%	-7%	-5%
